Bioassay records as filed in PubChem BioAssay.
Compounds with a hit are over-represented: about 18% of the library has one in this group of screens.
TGFb inhibitor – qHTS for Inhibitors of TGF-b. HepG2 CAGA-GFP TGF-b/SMAD3 reporter, GFP fluorescence, 18 h; TGF-beta stimulated, 500 pg/mL final. Potency, µM (series often up to 46.1 µM), for the others: at the highest dose activity, negative = inhibition, actives largely listed as inhibitors. 410,000 tested, 1.2% active; note: potency is the fitted concentration of half-maximal effect; % is set by controls: 0 for no effect and ±100 for the full control effect; nearly all actives have a fitted effect of over 65% in size
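HEPG2 CAGA-GFP reporter cells (1000/well, DMEM with 1% FBS) received compounds, then recombinant TGF-beta at 500 pg/mL final for 18 hours at 37 degrees C. Per-cell GFP summed per well was normalised to unstimulated and stimulated DMSO controls before curve fitting.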
TDP1 block – qHTS Assay for Inhibitors of Tyrosyl-DNA Phosphodiesterase (TDP1); recombinant TDP1, AlphaScreen DNA substrate cleavage; Potency, µM (series often up to 130 µM), for the others: top-dose activity change, negative = inhibition, actives largely listed as inhibitors; 350,000 tested, 0.28% active; note: potency is the fitted concentration of half-maximal effect; % is set by controls: 0 for no effect and ±100 for the full control effect; nearly all actives have a fitted effect of over 40% in size
Target sequence (Q9NUW8 whole entry, looked up): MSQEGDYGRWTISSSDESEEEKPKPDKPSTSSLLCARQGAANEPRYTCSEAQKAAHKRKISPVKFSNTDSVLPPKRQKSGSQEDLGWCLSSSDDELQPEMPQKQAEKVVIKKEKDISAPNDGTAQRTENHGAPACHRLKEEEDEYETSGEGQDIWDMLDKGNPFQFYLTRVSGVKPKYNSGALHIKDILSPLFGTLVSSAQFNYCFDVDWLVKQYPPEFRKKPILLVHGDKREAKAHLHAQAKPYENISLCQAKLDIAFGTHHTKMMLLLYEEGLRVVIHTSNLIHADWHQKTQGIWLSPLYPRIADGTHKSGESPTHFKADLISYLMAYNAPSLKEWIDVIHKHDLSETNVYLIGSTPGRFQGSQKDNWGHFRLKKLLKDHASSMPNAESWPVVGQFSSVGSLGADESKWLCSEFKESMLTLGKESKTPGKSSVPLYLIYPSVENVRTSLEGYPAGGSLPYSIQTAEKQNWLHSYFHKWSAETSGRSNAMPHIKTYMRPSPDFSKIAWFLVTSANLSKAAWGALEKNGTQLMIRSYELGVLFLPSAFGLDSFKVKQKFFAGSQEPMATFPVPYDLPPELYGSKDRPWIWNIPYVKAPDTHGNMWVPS
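Steps: enzyme plus compound, 15 min RT; add biotin/phosphotyrosine-FITC oligonucleotide (15 nM final), react 5 min; add donor/acceptor beads (10 ug/ml final), 10 min; read AlphaScreen. Tdp1 at 1 nM final.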
HepG2 viability – qHTS for Inhibitors of TGF-b: Cytotox Counterscreen; HepG2 CAGA-GFP viability, ATP luminescence, 18 h; Potency, µM (series often up to 46.1 µM), for inactives: at the highest dose activity change, negative = cytotoxicity, usual class: cytotoxic; 410,000 tested, 0.76% active; AID 588856, 2011; note: potency is the fitted concentration of half-maximal effect
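HepG2 CAGA-GFP cells (1000/well, DMEM with 1% FBS) received compound, then TGF-beta at 500 pg/mL final, and were incubated 18 hours at 37 degrees C. Viability was read by CellTiter-Glo luminescence. Media-only wells were set as complete cell-killing and DMSO as no toxicity.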
IL1B secr inh – qHTS for Inhibitors of Inflammasome Signaling: IL-1-beta AlphaLISA Primary Screen. THP-1 LPS/ATP IL-1B secretion, AlphaLISA, 16 h; active compounds read low. activity change, % at 57.5 µM. 360,000 tested, 4.7% active; in the data active = activity change below about -50%; inconclusive = mostly about -30% to -49%; note: % is set by controls: 0 for no effect and ±100 for the full control effect
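THP-1 cells pretreated 1 hr with compounds (up to 57.5 uM final), then stimulated with LPS (250 ng/mL final) plus ATP (1.25 mM final); secreted IL-1B measured by AlphaLISA after 16 hr, decreased signal indicating inhibition.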
DT40 TDP1 CPT – qHTS for Inhibitors of human tyrosyl-DNA phosphodiesterase 1 (TDP1): qHTS in cells in presence of CPT | 420,000 tested, 12% active | AID 686979, 2013 | Potency, µM (highest dose often 46.2 µM), for the others: top-dose activity change, negative = growth inhibition, usual class: inhibitors | chicken DT40 Tdp1-/-;hTDP1 cells + 20 nM CPT, ATP luminescence, 48 h; note: potency is the fitted concentration of half-maximal effect; % is set by controls: 0 for no effect and ±100 for the full control effect; nearly all actives have a fitted effect of over 55% in size
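Chicken DT40 Tdp1-/- cells stably complemented with human TDP1 were seeded at 400 cells/well in medium containing 20 nM camptothecin, exposed to pin-transferred compounds, and grown at 37 °C for at least 48 hr. Viability was read as ATP luminescence.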
TDP1 cell noCPT – qHTS for Inhibitors of human tyrosyl-DNA phosphodiesterase 1 (TDP1): qHTS in cells in absence of CPT | AID 686978, 2013 | 420,000 tested, 15% active | DT40 Tdp1-/- hTDP1 cells, no CPT, ATP luminescence, 48 h | Potency, µM (highest dose often 46.2 µM), for the others: at the highest dose activity change, negative = growth inhibition, actives largely listed as inhibitors; note: potency is the fitted concentration of half-maximal effect; % is set by controls: 0 for no effect and ±100 for the full control effect; nearly all actives have a fitted effect of over 55% in size
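Cells were dispensed at 400 per well, compounds added by pin tool, plates incubated ≥48 hr at 37 °C, then CellTiter-Glo added for 30 min at room temperature before luminescence reading. Line: DT40 Tdp1-/- complemented with hTDP1; camptothecin omitted.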
An asterisk follows results filed as active; i = inactive; ? = inconclusive; · = not tested or not shown; [ ] = another dose, or the depositor's remark. Unless noted, calls come from the whole dose curve; as a rule, active = well fitted curve in the direction sought with a large enough effect; inconclusive = small, poorly fitted or top-dose-only effect, or another doubt; inactive = no such curve, though single readings can be large; an effect the other way counts as inactive or inconclusive.

SMILES	TGFb inhibitor	TDP1 block	HepG2 viability	IL1B secr inh	DT40 TDP1 CPT	TDP1 cell noCPT
Cc1cc(C(=O)N2CCCC(C(=O)c3ccc(Cl)cc3C)C2)no1 (centres undefined)	0%	2%	0%	i	18µM*	23µM*
COc1cc(OC)cc(C(=O)Nn2cc(C(=O)Nc3ccccc3F)c3ccccc3c2=O)c1	4%	3%	3%	-8	23µM*	?
CC(=O)c1ccc(NC(=O)CC2Sc3ccccc3NC2=O)cc1 (centres undefined)	-8%	·	-31%	·	12µM*	13µM*
CCN(CC)CCCN(Cc1cc2cc3c(cc2[nH]c1=O)OCO3)C(=S)Nc1ccccc1	5%	3%	-9%	-65*	?	?
CCOC(=O)OC(C)OC1=C(C(=O)Nc2ccccn2)N(C)S(=O)(=O)c2ccccc21 (centres undefined)	·	9%	·	·	?	2.1µM*
Cc1cccc(CNc2nc(-c3cccc(NS(C)(=O)=O)c3)nc3ccccc23)c1	·	16%[56.1 µM]	·	·	?	?
CCCCn1c(C2CCCCC2)nc2cc3[nH]c(=O)c(C(C)C)nc3cc21	?	·	2%	24	?	?
Cc1ccccc1-c1cccc([C@@H]2C[C@H]3CN(Cc4cccnc4)C(=O)[C@]34CCCN24)c1	?	·	-15%	0	23µM*	18µM*
COc1ccc(NC(=O)c2nc[nH]c2C(=O)N[C@H](C)c2ccccc2)cc1	?	11%	-27%	3	?	?
Cc1ccc(S(C)(=O)=O)cc1C(=O)Nc1ccc(S(=O)(=O)Nc2nccs2)cc1	5%	2%	4%	12	8%	2%
CCOC(=O)CC(=O)NC(C)(C)CCCCC(C)(C)NC(=O)CC(=O)OCC	-15%	·	-11%	0	-5%	-15%
CN(CC(=O)Nc1cccc(F)c1)C(=O)c1cc(S(=O)(=O)N2CCN(c3ccccc3)CC2)ccc1Cl	?	2%	-5%	-27	16µM*	13µM*
COC(=O)c1ccc(N=C2S/C(=C\c3cc(C)n(-c4cccnc4)c3C)C(=O)N2C)cc1	4%	1%	-1%	?	?	18µM*
Cc1cc(C)c(C)c(S(=O)(=O)N2CCN(C(=O)c3cc(=O)[nH]c4ccccc34)CC2)c1C	28%	1%	-36%	0	?	13µM*
C[C@H]1CN([C@@H](C)CO)S(=O)(=O)c2ccc(Br)cc2O[C@H]1CN(C)Cc1ccccc1F	16µM*	·	-60%	?	16µM*	23µM*
O=C(COc1ccccc1Cl)Nc1ccc(N2CCCC2)cc1	6%	7%	-19%	-12	-5%	-10%
COc1ccc2[nH]c(=O)c(CN(Cc3ccccc3OC)Cc3nnnn3CC3CCCO3)cc2c1 (centres undefined)	-27%	10%	-21%	?	23µM*	?
CS(=O)(=O)NNC(=O)c1cc2cc3ccccc3nc2s1	-1%	2%	0%	32	-5%	-19%
O=C(CSc1n[nH]c(=O)n1C1CC1)Nc1ccccc1	-1%	0%	-18%	7	-13%	0%
Nc1cc(OCc2ccccc2)ccc1OCc1ccccc1	22%	·	0%	-9	?	-20%
CC(C)CN(C(=O)c1cccc(S(=O)(=O)N2CCN(Cc3ccccc3)CC2)c1)C1CCS(=O)(=O)C1 (centres undefined)	18%	-19%[0.505 µM]	-16%	3	?	?
Cc1[nH]n(-c2ccc([N+](=O)[O-])cc2)c(=O)c1C=NCCN1CCN(C(=O)c2ccccc2)CC1	-17%	4%	-89%	-6	10µM*	10µM*
CCN(CC)S(=O)(=O)c1ccc(C(=O)NCCSc2c(-c3ccc(OC)cc3)[nH]c3ccccc23)cc1	6%	9%	-18%	·	7.3µM*	3.7µM*
COc1ccc(NC(=O)CSc2nc(NS(=O)(=O)c3ccccc3)cc(=O)[nH]2)cc1	2%	·	-7%	8	-16%	3%
CC(=O)Nc1ccc(O)cc1[N+](=O)[O-]	-16%	5%	-10%	26	6%	-18%
SMILES	TGFb inhibitor	TDP1 block	HepG2 viability	IL1B secr inh	DT40 TDP1 CPT	TDP1 cell noCPT
COc1cccc(-c2ccc3nnc(SCC(=O)Nc4ccc(NC(C)=O)cc4)n3n2)c1	3%	·	0%	21	?	?
CCCC(c1nnnn1CC1CCCO1)N1CCN(c2cc(Cl)ccc2C)CC1 (centres undefined)	2%	0%	2%	-10	?	?
CC(C)(C)OC(=O)C[C@H]1C/C=C\C[C@H](CC(=O)N[C@H](CO)Cc2ccccc2)C(=O)N[C@H](C(C)(C)C)COC1=O	-1%	3%	-4%	-5	?	?
Cc1ccc2c(c1)cc(CN(C)Cc1nc(C)cs1)c(=O)n2C	·	·	·	·	0%	-20%
CC1CC(=Cc2ccc(N)cc2)C(=O)O1 (centres undefined)	10%	·	-10%	-13	1%	4%
O=c1cnc2cnc(OCc3ccccc3)nc2n1CCc1ccccc1	·	·	·	·	-16%	?
CC(CNC(=O)Cn1ccc2cc(S(=O)(=O)N3CCCCC3)ccc21)c1ccccc1 (centres undefined)	?	6%	-30%	·	?	21µM*
Cc1ccc2[nH]c(=O)c(CN(C)C(=O)c3cccs3)cc2c1	0%	0%	-2%	7	?	-23%
C[C@@H]1CN([C@@H](C)CO)S(=O)(=O)c2ccc(Br)cc2O[C@H]1CN(C)C(=O)c1ccccc1F	?	·	-25%	-19	?	?
